Reference: PubChem BioAssay (Tox21)
Where “and” joins values, the source holds several entries; their conditions need not be identical. Identical values can stand only once. Results filed as inconclusive are left out. More than one record can exist for a structure, and the calls need not agree. Calls of active or inactive are those of the source. Unless noted, calls follow the shape of the dose curve; as a rule, active = well fitted curve in the direction sought with a large enough effect in the repeat runs; inconclusive = weak or mixed curves; inactive = no such curve, though single readings can be large; an effect the other way counts as inactive or inconclusive.

Columns and labels:
[1] = qHTS assay to identify small molecule antagonists of the estrogen receptor alpha (ER-alpha) signaling pathway using the BG1 cell line in the presence of 0.1 nM 17-beta-estradiol - cell viability counter screen (AID 1259241); settings: VM7Luc4E2 (BG1) viability, CellTiter-Fluor protease, 22 h, 0.1 nM estradiol agonist added; series mostly up to 92.4 µM; also: nearly all actives have a fitted effect of over 40% in size
Method in brief: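 Measures cytotoxicity alongside the ER-alpha antagonist readout: VM7Luc4E2 cells, charcoal-stripped serum, 0.1 nM 17beta-estradiol final, 22 hr compound incubation at 37C, CellTiter-Fluor fluorescence.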

[2] = qHTS assay to identify small molecule antagonists of the androgen receptor (AR) signaling pathway using the MDA cell line in the presence of 0.5 nM R1881 - cell viability counter screen (AID 1259242); settings: MDA-kb2 viability, CellTiter-Fluor protease fluorescence, 16 h; series mostly up to 92.4 µM; also: nearly all actives have a fitted effect of over 45% in size
Method in brief: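 Cells seeded at 3,000/well and allowed 5 hr at 37C, 0% CO2 before compound transfer and R1881 (0.5 nM final) addition; 16 hr later, live-cell protease fluorescence indicated cytotoxicity.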

[3] = biological target: Estrogen receptor (Homo sapiens) (UniProt P03372); assay: qHTS assay to identify small molecule antagonists of the estrogen receptor alpha (ER-alpha) signaling pathway using the BG1 cell line in the presence of 0.1 nM 17-beta-estradiol (AID 1259244); settings: VM7Luc4E2 (BG1) ERE-luciferase, antagonist mode, 0.1 nM E2, 22 h; series mostly up to 92.4 µM; also: nearly all actives have a fitted effect of over 50% in size
Method in brief: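 Luciferase signal from VM7Luc4E2 ERE-reporter cells, co-dosed with test compound and 0.1 nM final 17beta-estradiol for 22 h, read with ONE-Glo.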

[4] = qHTS assay to identify small molecule phospholipidosis (PLD) inducers (AID 1259344; active = well fitted curve in the direction sought with a large enough effect; an effect the other way counts as inactive or inconclusive); settings: HepG2 phospholipidosis, LipidTOX Red imaging, 24 h; series mostly up to 38.3 µM
Method in brief: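 Accumulated phospholipid, stained red by LipidTOX during 24 h compound treatment of HepG2 cells at 37 C, is quantified from images as pit number and intensity, normalised per cell using Hoechst-stained nuclei.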

[5] = qHTS assay to identify small molecule HDAC inhibitors (AID 1259364); settings: HCT-116 HDAC-Glo I/II luminescence, 2 h; series mostly up to 92.4 µM;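 also: wild-type HCT-116 cells with endogenous class I/II HDAC activity; top concentration of the series differs between compounds; nearly all actives have a fitted effect of over 45% in size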
Method in brief: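 HCT-116 wt cells, 1,500/well, overnight attach. Compounds (DMSO) 2 h, 37 °C. HDAC-Glo I/II, 30 min RT. Luminescence.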

[6] = qHTS assay to identify small molecule HDAC inhibitors - cell viability counter screen (AID 1259365); settings: HCT-116 viability, CellTiter-Glo ATP luminescence, 2 h; series mostly up to 92.4 µM; also: nearly all actives have a fitted effect of over 50% in size
Method in brief: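 Following a 2hr exposure of overnight-plated wild-type HCT-116 cells to DMSO-delivered compounds, CellTiter-Glo was added and luminescence recorded after 30min at room temperature.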

[7] = qHTS assay to identify small molecule agonists of the sonic hedgehog signaling (Shh) pathway - cell viability counter screen (AID 1259366); settings: NIH/3T3 Gli1-Luc viability, CellTiter-Fluor, 24 h; series mostly up to 92.4 µM; also: nearly all actives have a fitted effect of over 50% in size; also: potency is read from the fitted curve at half-maximal effect
Method in brief: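 After a 4hr attachment at 37C, NIH/3T3 cells bearing an integrated Gli1-driven luciferase reporter were dosed with compounds. Treatment lasted 24hr, with the final hour including CellTiter-Fluor for a fluorescence viability measurement.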

[8] = qHTS assay to identify small molecule antagonists of the sonic hedgehog signaling (Shh) pathway - cell viability counter screen (AID 1259367); settings: NIH/3T3 Gli1-Luc viability, CellTiter-Fluor, 24 h; series mostly up to 92.4 µM; also: nearly all actives have a fitted effect of over 55% in size; also: potency is read from the fitted curve at half-maximal effect
Method in brief: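 CellTiter-Fluor signal in conditioned medium-stimulated 3T3 Gli1-Luc cells, 23 hr compound exposure, 37C.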

[9] = qHTS assay to identify small molecule agonists of the sonic hedgehog signaling (Shh) pathway (AID 1259368; calls by dose curve;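 also: NIH/3T3-derived 3T3Gli1-Luc cells carrying a stable Gli1-driven firefly luciferase reporter; nearly all actives have a fitted effect of over 15% in size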); settings: NIH/3T3 Gli1-Luc reporter, luciferase, 24 h; series mostly up to 92.4 µM
Method in brief: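 Following a 24 hr incubation with DMSO-dissolved compounds at 37 C, 5% CO2, Gli1-Luc NIH/3T3-derived cells received luciferase reagent for 30 min at room temperature prior to luminescence measurement.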

[10] = biological target: Androgen receptor (Homo sapiens) (UniProt P10275); assay: qHTS assay to identify small molecule antagonists of the androgen receptor (AR) signaling pathway using the MDA cell line in the presence of 0.5 nM R1881 (AID 1259243); settings: MDA-kb2 MMTV-luciferase, R1881 0.5 nM, 16 h; series mostly up to 92.4 µM; also: nearly all actives have a fitted effect of over 50% in size; also: potency is read from the fitted curve at half-maximal effect
Method in brief: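 Luminescence from an AR/GR-responsive MMTV-luciferase construct in MDA-kb2 breast carcinoma cells, read 30 min after ONE-Glo, following 16 hr co-treatment with compounds and 0.5 nM R1881.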
% is scaled to controls: 0 for no effect and ±100 for the full control effect.

Chain of Estrogen receptor (Homo sapiens) (P03372 whole entry, looked up): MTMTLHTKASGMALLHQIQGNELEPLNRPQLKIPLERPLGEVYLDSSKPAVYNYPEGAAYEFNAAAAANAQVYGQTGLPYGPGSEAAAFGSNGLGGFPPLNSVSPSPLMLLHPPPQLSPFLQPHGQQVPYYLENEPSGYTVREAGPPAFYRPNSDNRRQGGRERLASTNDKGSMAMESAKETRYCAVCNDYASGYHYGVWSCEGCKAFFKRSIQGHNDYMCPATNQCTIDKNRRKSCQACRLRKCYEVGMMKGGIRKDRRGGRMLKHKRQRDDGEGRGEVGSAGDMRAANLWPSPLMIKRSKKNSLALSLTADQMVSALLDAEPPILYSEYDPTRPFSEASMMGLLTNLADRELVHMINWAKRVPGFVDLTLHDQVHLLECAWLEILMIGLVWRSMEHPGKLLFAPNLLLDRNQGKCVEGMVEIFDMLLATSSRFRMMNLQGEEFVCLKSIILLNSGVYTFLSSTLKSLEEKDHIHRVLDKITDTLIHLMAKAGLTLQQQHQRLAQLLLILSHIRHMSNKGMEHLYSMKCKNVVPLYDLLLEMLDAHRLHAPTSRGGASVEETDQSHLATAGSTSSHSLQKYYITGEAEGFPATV
Chain of Androgen receptor (Homo sapiens) (P10275 whole entry, looked up): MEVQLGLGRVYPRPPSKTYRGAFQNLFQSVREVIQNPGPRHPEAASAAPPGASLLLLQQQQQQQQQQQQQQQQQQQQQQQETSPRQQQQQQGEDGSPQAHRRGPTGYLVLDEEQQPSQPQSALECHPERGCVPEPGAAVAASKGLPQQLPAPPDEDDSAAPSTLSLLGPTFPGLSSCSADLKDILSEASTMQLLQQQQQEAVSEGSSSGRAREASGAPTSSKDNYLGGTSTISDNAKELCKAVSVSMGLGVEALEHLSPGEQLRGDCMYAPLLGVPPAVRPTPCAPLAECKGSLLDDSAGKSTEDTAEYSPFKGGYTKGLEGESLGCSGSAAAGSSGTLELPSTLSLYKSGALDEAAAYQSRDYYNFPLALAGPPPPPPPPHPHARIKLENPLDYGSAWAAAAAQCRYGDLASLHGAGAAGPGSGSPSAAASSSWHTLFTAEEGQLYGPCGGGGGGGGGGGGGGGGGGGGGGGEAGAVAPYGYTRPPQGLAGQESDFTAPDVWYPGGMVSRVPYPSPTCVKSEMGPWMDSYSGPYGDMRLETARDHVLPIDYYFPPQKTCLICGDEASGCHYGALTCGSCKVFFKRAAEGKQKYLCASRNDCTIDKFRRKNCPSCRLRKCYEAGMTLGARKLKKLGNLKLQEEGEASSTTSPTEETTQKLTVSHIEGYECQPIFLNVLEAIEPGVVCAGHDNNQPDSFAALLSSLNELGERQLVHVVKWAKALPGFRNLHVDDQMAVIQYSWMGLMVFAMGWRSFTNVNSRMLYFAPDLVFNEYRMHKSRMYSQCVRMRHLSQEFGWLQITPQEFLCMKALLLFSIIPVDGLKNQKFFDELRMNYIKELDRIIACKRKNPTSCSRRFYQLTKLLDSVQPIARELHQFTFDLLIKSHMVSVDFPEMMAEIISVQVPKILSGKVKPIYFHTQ

CC(=O)[C@@]1(O)CC[C@H]2[C@@H]3C[C@H](C)C4=CC(=O)C=C[C@]4(C)[C@@]3(F)[C@@H](O)C[C@@]21C
inactive: Potency [1] | Potency [2] | Potency [3] | Potency [4] | Potency [5] | outcome [6] | Potency [7] | Potency [8] | Potency [9]

Cc1ccc(/C(=C\CN2CCCC2)c2ccccn2)cc1
inactive: Potency [1] | Potency [2] | Potency [3] | Potency [4] | Potency [5] | outcome [6] | Potency [7] | Potency [9]
36.2 µM (active) and inactive: Potency [8]

O=C(O)COCCN1CCN(C(c2ccccc2)c2ccc(Cl)cc2)CC1 (stereo unspecified)
inactive: Potency [1] | Potency [2] | Potency [3] | Potency [4] | Potency [5] | outcome [6] | Potency [7] | Potency [8] | Potency [9]

CC1(C)O[C@@H]2C[C@H]3[C@@H]4C[C@H](F)C5=CC(=O)C=C[C@]5(C)[C@@]4(F)[C@@H](O)C[C@]3(C)[C@]2(C(=O)CO)O1
inactive: Potency [1] | Potency [2] | Potency [3] | Potency [4] | Potency [5] | outcome [6] | Potency [7] | Potency [8] | Potency [9]

CC(=O)Oc1c(C)c(C)c2c(c1C)CC[C@@](C)(CCC[C@H](C)CCC[C@H](C)CCCC(C)C)O2
inactive: Potency [1] | Potency [2] | Potency [3] | Potency [4] | Potency [5] | outcome [6] | Potency [7] | Potency [8] | Potency [9]

O=Cc1ccccc1C=O
61.1 µM (active) and inactive: Potency [7]
inactive: Potency [1] | Potency [2] | Potency [3] | Potency [4] | Potency [5] | outcome [6] | Potency [9]
54.5 µM (active) and inactive: Potency [10] | Potency [8]

CNC[C@H](O)c1ccc(O)c(O)c1
inactive: Potency [1] | Potency [2] | Potency [3] | Potency [4] | Potency [5] | outcome [6] | Potency [7] | viability change, negative = cytotoxic [8] -0.782% [at 19 µM] | Potency [9]

CC1(C)C(C=C(Cl)Cl)C1C(=O)OCc1cccc(Oc2ccccc2)c1 (stereo unspecified)
inactive: Potency [1] | Potency [2] | Potency [10] | Potency [3] | Potency [4] | Potency [5] | outcome [6] | Potency [7] | Potency [8] | Potency [9]

CC[C@]12CCCN3CCc4c(n(c5ccccc45)[C@@](O)(C(=O)OC)C1)[C@@H]32
inactive: Potency [1] | Potency [2] | Potency [10] | Potency [4] | Potency [5] | outcome [6] | Potency [7] | Potency [8] | Potency [9]

CCc1cccc2c3c([nH]c12)C(CC)(CC(=O)O)OCC3 (stereo unspecified)
inactive: Potency [1] | Potency [2] | Potency [10] | Potency [3] | Potency [4] | Potency [5] | outcome [6] | Potency [7] | Potency [8] | Potency [9]

C/C=C/C(=O)N(CC)c1ccccc1C
inactive: Potency [1] | Potency [2] | Potency [3] | Potency [4] | Potency [5] | outcome [6] | Potency [7] | Potency [8] | Potency [9]

CCC(Cc1c(I)cc(I)c(N)c1I)C(=O)O (stereo unspecified)
inactive: Potency [1] | Potency [2] | Potency [3] | Potency [4] | Potency [5] | outcome [6] | Potency [7] | Potency [8] | Potency [9]

OC[C@@H](O)[C@@H](O[C@@H]1O[C@H](CO)[C@H](O)[C@H](O)[C@H]1O)[C@H](O)[C@@H](O)CO
inactive: Potency [1] | Potency [2] | Potency [3] | Potency [4] | Potency [5] | outcome [6] | Potency [7] | Potency [8] | Potency [9]

c1ccc2c(c1)ccc1ncccc12
inactive: Potency [1] | Potency [2] | Potency [3] | Potency [5] | outcome [6] | Potency [7] | Potency [8] | Potency [9]
active: Potency [10] 3.83 µM and 5.45 µM

CC(=O)O[C@]1(C(C)=O)CC[C@H]2[C@@H]3C=C(C)C4=CC(=O)CC[C@]4(C)[C@H]3CC[C@@]21C
inactive: Potency [1] | Potency [2] | Potency [3] | Potency [4] | Potency [5] | outcome [6] | Potency [7] | Potency [8] | Potency [9]

CCCCCCCC/C=C\CCCCCCCC(=O)O
inactive: Potency [1] | Potency [2] | Potency [3] | Potency [4] | Potency [5] | outcome [6] | Potency [7] | Potency [8] | Potency [9]

CC(=O)[C@H]1CC[C@H]2[C@@H]3CC=C4C[C@@H](O)CC[C@]4(C)[C@H]3CC[C@]12C
inactive: Potency [1] | Potency [2] | Potency [3] | Potency [5] | outcome [6] | Potency [7] | Potency [8] | Potency [9]

Brc1nc2ccccc2s1
inactive: Potency [1] | Potency [2] | Potency [3] | Potency [5] | outcome [6] | Potency [7] | Potency [8] | Potency [9]

CCCCCCCCCCCCO
inactive: Potency [1] | Potency [2] | Potency [3] | Potency [5] | outcome [6] | Potency [7] | Potency [8] | Potency [9]

OCCNCCO
inactive: Potency [1] | Potency [2] | Potency [3] | Potency [5] | outcome [6] | Potency [7] | Potency [8] | Potency [9]

CCCCCC1C(=O)CCC1CC(=O)OC (stereo unspecified)
inactive: Potency [1] | Potency [2] | Potency [3] | Potency [5] | outcome [6] | Potency [7] | Potency [8] | Potency [9]

C=CCNCC=C
inactive: Potency [1] | Potency [2] | Potency [3] | Potency [5] | outcome [6] | Potency [7] | Potency [8] | Potency [9]

CC(=O)Nc1ccc2c(c1)Cc1cc(NC(C)=O)ccc1-2
inactive: Potency [1] | Potency [2] | Potency [3] | Potency [5] | outcome [6] | Potency [7] | Potency [8] | Potency [9]

COC(=O)CC(=O)OC
inactive: Potency [1] | Potency [2] | Potency [3] | Potency [5] | outcome [6] | Potency [7] | Potency [8] | Potency [9]
